Test results reported in PubChem BioAssay (NCATS).
Records with an inconclusive call do not appear. Unmarked numbers belong to inactive results. Calls of active or inactive are those of the source. The call rests on the fitted dose curve; in most records, active means well fitted inhibition curve with a large enough effect; inconclusive means small, poorly fitted or top-dose-only effect; inactive means flat fitted curve, though single readings scatter.

Each compound was assayed on CRL-7250 (assay: Cytotoxic Profiling of Annotated Libraries Using Quantitative High-Throughput Screening (AID 1296008; further: nearly all actives have a fitted effect of over 60% in size)). Settings: Five cell lines viability, CellTiter-Glo ATP luminescence, 48-72 h; max response: stronger effect = lower value.
Method in brief: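 Compounds were pin-transferred onto cells and incubated 48 or 72 hr at 37 degree Celsius, 95% humidity. CellTiter-Glo was added, plates sat 10 min at room temperature, then ATP-coupled luminescence was imaged as the viability read-out.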
On the % scale 0 is the no-effect control and ±100 the full control effect; potency means the concentration at half of the fitted maximal effect.

| SMILES | max response [%] | outcome | Potency |
| --- | --- | --- | --- |
| Fc1ccc(N2CCCCC2)c(NC(=S)c2ccncc2)c1 | 3.95 | – | – |
| O=C(Nc1ccccc1Br)NC1CCN(c2ccc(C(F)(F)F)cn2)C1 (centres undefined) | – | inactive | – |
| OC[C@H]1O[C@@H](OC/C=C/c2ccc(O)cc2)[C@H](O)[C@@H](O)[C@@H]1O | -28.9 | – | – |
| CC(C)=CCC/C(C)=C/COCC1OC(n2ccc(=O)[nH]c2=O)C(O)C1O (centres undefined) | -3.59 | – | – |
| O=C1C[C@]23C=CCN4CCC5c6cc7c(cc6N1[C@@]5(CC2)C43)OCO7 (some centres undefined) | -12 | – | – |
| COc1cccc(NCCC2(c3ccccc3)CC(C)(C)OC(C)(C)C2)c1 | -3.59 | – | – |
| CNc1cccc(CCOc2ccc3c(c2)CN(CC(F)(F)F)C(=O)[C@H](CC(=O)O)C3)n1 | – | – | 0.082 µM (active) |
| Clc1cccc(COc2cncc(N3CCNCC3)n2)c1 | – | inactive | – |
| CCOc1cn(-c2ccc(F)cc2C)nc1C(=O)Nc1ccc(Oc2ccnc3cc(OC)c(OC)cc23)c(F)c1 | -25.1 | – | – |
| Nc1nccc(-c2c(-c3ccc(F)cc3)ncn2C2CCCCC2)n1 | -18.7 | – | – |
| CCN1CCC[C@@H]1CNC(=O)c1ccc2c(c1)NC(=O)c1cccc(C)c1S2 | 2.08 | – | – |
| O=C(Cc1c(F)cccc1F)Nc1cc(OCc2ccc(Cl)cc2)ccn1 | 3.56 | – | – |
| CCCC(Nc1nc(-c2ccc(NC(=O)NCC)c(OC)c2)ncc1C)c1cccnc1 (centres undefined) | – | – | 0.206 µM (active) |
| COc1ccc(S(=O)(=O)N2CCC[C@H]2C(=O)Nc2cc(C)cc(C)c2)cc1 | 2.15 | – | – |
| CC1(CO)CC2C(O)C3=C(CC(C)(O)C2C1)C(=O)OC3 (centres undefined) | -1.99 | – | – |
| CCN(c1cc(-c2ccc(CN3CCOCC3)cc2)cc(C(=O)NCc2c(C)cc(C)[nH]c2=O)c1C)C1CCOCC1 | -21.9 | – | – |
| COc1ccnc(CS(=O)c2nc3cc(OC(F)F)ccc3[nH]2)c1OC (centres undefined) | -13.2 | – | – |

| SMILES | max response [%] | outcome | Potency |
| --- | --- | --- | --- |
| O=C(c1c(F)ccc(NS(=O)(=O)N2CC[C@@H](F)C2)c1F)c1c[nH]c2ncc(-c3cnc(C4CC4)nc3)cc12 | – | – | 23.1 µM (active) |
| O=C(CNC(=O)c1cccc(C(F)(F)F)c1)N[C@@H]1CCN(Cc2ccc(Cl)cc2)C1 | -11.8 | – | – |
| C=C(C(=O)OC[C@H]1O[C@@H](OC(=O)/C=C/c2ccccc2)[C@H](O)[C@@H](O)[C@@H]1O)C(O)CO (some centres undefined) | -9.26 | – | – |
| O=C(NCCN1CCC(n2c(=O)[nH]c3ccccc32)CC1)c1cc2cc(F)ccc2[nH]1 | 4.31 | – | – |
| CC1(C)SCCN(S(=O)(=O)c2ccc(Oc3ccncc3)cc2)[C@H]1C(=O)NO | -1.93 | – | – |
| COc1ccccc1C(=O)Nc1cc2c(cc1N1CCCC1)n(C)c(=O)n2C | -29 | – | – |
| CC1=CC2/C=C(\C)CCC3OC(C)(C)OC3CCC(=O)C23C(=O)NC(CC(C)C)C3C1C (centres undefined) | 4.29 | – | – |
| COc1ccc2nc3n[nH]c(C)c3c(NCCOCCO)c2c1 | 4.22 | – | – |
| CO[C@@H]1CC(OC2CCC3(C)C(CCC45CCC(C6=CC(=O)OC6)C(C)(CCC43)C5=O)C2)O[C@H](C)[C@@H]1O[C@@H]1O[C@H](CO[C@@H]2O[C@H](CO)[C@@H](O)[C@H](O)[C@H]2O)[C@@H](O)[C@H](O)[C@H]1O (some centres undefined) | – | – | 2.46 µM (active) |
| CCCSc1nc(N[C@@H]2C[C@H]2c2ccc(F)c(F)c2)c2nnn([C@@H]3C[C@H](OCCO)[C@@H](O)[C@H]3O)c2n1 | – | inactive | – |
| Cc1cc(C)c2c(c1)C(N(Cc1cc(C(F)(F)F)cc(C(F)(F)F)c1)c1nnn(C)n1)CCCN2CC1CCC(C(=O)O)CC1 (centres undefined) | 2.9 | – | – |
| CC(=O)O[C@H]1[C@H](O)C[C@@]2(C)C(CC[C@]3(C)C2CC=C2C4CC(C)(C)CC[C@]4(C(=O)O)CC[C@]23C)C1(C)C (some centres undefined) | -14.7 | – | – |
| CC1(NC(=O)c2ccc(C#Cc3cccc(F)c3)cn2)COC1 | 4.8 | – | – |
| C/C=C/C=C/C=C/C(=O)O[C@@H]1C=C2COC(=O)[C@]2(O)[C@@]2(C)CCCC(C)(C)[C@H]12 | -25.9 | – | – |
| Cn1ccc(NC(=O)c2cc(Oc3ccc(C(=O)N4CCC4)c(F)c3)c3c(c2)OC(C)(C)C3)n1 | 3.93 | – | – |
| Cn1ncc2cc(-c3cnc(N)c(Cl)c3N3CCC4(CCNC4=O)CC3)ccc21 | – | inactive | – |
| Cc1ccnn1-c1ccc(C(=O)N2CCN(S(=O)(=O)c3ccc(Cl)c(C(F)(F)F)c3)CC2)cc1 | – | inactive | – |
